# Sampled rows, rich in hits. Any-hit rate of the full collection: about 5.7%.
# A549 tox-1: Nrf2 qHTS screen for inhibitors: counterscreen for cytotoxicity; A549 ARE-Fluc cells, CellTiter-Fluor viability, 18-24 h; Potency, µM (series often up to 46 µM), actives largely listed as inhibitors; 390,000 tested, 0.16% active; AID 504648, 2011
#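 Cytotoxicity counterscreen: CellTiter-Fluor fluorescence was measured in A549 ARE_Fluc cells after 18-24 h of compound exposure in a concentration series. The subsequent BugLite luminescent read reports ARE-luciferase activity.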
# Nrf2 inh: Nrf2 qHTS screen for inhibitors | A549 ARE-Fluc reporter, luciferase luminescence, 18-24 h | Potency, µM (highest dose often 46 µM), hits mostly inhibitors | 360,000 tested, 2.1% active; further: nearly all actives have a fitted effect of over 60% in size
#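 Quantitative HTS in A549 cells stably bearing an antioxidant response element-firefly luciferase construct. Inhibition of Nrf2-driven transcription was scored by luminescence after 18-24 h of compound exposure at 37 °C.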
# PI4K2A block: qHTS for small molecular inhibitors of PI4K2A; AID 1346378, 2018; Phosphatidylinositol 4-kinase type 2-alpha (Homo sapiens), Q9BTU6; purified PI4K2A, ADP-Glo luminescence, 1 h; hits give low values; activity change, negative = inhibition, % at 76.9 µM; 420,000 tested, 0.13% active; in the data active means activity change below about -50%; inconclusive means mostly about -30% to -49%
# Target sequence (Q9BTU6 whole entry, looked up): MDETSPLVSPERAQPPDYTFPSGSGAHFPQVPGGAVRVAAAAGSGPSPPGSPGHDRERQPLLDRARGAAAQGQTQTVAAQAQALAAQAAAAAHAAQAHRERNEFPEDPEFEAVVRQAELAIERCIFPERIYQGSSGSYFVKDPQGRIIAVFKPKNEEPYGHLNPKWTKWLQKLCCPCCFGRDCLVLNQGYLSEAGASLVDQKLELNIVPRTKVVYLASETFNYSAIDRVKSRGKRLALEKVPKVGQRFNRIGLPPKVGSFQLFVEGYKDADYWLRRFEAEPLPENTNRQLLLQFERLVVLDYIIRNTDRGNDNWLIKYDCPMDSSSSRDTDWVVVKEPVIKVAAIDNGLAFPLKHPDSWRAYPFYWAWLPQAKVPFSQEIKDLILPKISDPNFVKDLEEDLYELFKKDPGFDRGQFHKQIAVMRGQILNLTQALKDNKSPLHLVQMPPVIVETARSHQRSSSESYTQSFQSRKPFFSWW
#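 ADP-Glo luminescence measured ADP generated by PI4K2A enzyme (4 ug/mL before mixing) with 1.2 mM PI substrate (pre-mix) and 300 microM ATP (pre-mix). Tris pH7.5 buffer with MgCl2, Triton X-100; 1 h reaction at ambient temperature.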
# KB-V1 cytotox: qHTS assay for MDR1-selective chemotherapeutics: Primary screen using the drug-selected MDR subline cells KB-V1. KB-V1 MDR cells viability, CellTiter-Glo, 72 h. Potency, µM (series often up to 46.1 µM), usual class: cytotoxic. 400,000 tested, 3.4% active. AID 1347076, 2019; further: nearly all actives have a fitted effect of over 60% in size
#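 Following 72 h at 37 degrees C with compound, KB-V1 cell viability was read by CellTiter-Glo luminescence, medium being phenol-red-free DMEM plus 10% FBS; concentration-response parameters came from normalized, curve-fitted qHTS data.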
# KB-3-1 tox: qHTS assay for MDR1-selective chemotherapeutics: Primary screen using the parental adenocarcinoma cell KB-3-1 | KB-3-1 viability, CellTiter-Glo ATP luminescence, 72 h | Potency, µM (doses to about 46.1 µM), hits mostly cytotoxic | 400,000 tested, 1.4% active | AID 1347075, 2019; further: nearly all actives have a fitted effect of over 60% in size
#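 Cells are dispensed, compounds pinned in, plates held at 37 °C for 72 h, then CellTiter-Glo is added and luminescence read after 10 minutes. Cell line: parental KB-3-1 in phenol-red-free DMEM, 10% FBS.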
# Giardia kill: Small Molecules that selectively kill Giardia lamblia: qHTS | Giardia lamblia trophozoite viability | activity change, % at 7.66 µM, hits read low | 340,000 tested, 0.15% active; in the data active means activity change below about -80%; inconclusive means between about -30% and that limit;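 further: parasites exposed to compound for two days anaerobically before the ATP read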
#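 Each well holds 100 Giardia trophozoites and compound. After two days (48 hrs) at 37 deg C in anaerobic conditions, ATP is quantified by luminescence.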
# FLuc enzyme inh: Nrf2 qHTS screen for inhibitors: Purified Fluc Biochemical Counterscreen for Hit Validation; Potency, µM (top dose mostly 57.5 µM), most hits filed as inhibitors; AID 720522, 2013; shares compounds with Nrf2 inh; 1,400 tested, 4% active; purified firefly luciferase, luminescence inhibition; further: nearly all actives have a fitted effect of over 65% in size
# A549 tox-2: Nrf2 qHTS screen for inhibitors: A549 ARE-Fluc Cytotoxicity Counterscreen for Hit Validation | shares compounds with Nrf2 inh | A549 ARE-Fluc cells, cytotoxicity counterscreen | Potency, µM (titrated, usually from 46.1 µM), usual class: inhibitors | 1,400 tested, 2% active | AID 720523, 2013;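 further: cells exposed to compounds for 18 to 24 hours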
# ARE-Fluc inh: Nrf2 qHTS screen for inhibitors: Nrf2 A549 ARE-Fluc Confirmation Assay for Hit Validation. A549 ARE-firefly luciferase reporter, luminescence. shares compounds with Nrf2 inh. 1,400 tested, 74% active. Potency, µM (doses to about 46.1 µM), most hits filed as inhibitors; further: nearly all actives have a fitted effect of over 65% in size
# Hits are given with their value; - = inactive; ? = inconclusive; . = no result shown. Unless noted, the call rests on the fitted dose curve; in most records, active means well fitted curve in the direction sought with a large enough effect; inconclusive means small, poorly fitted or top-dose-only effect, or another doubt; inactive means no such curve, though single readings can be large; an effect the other way counts as inactive or inconclusive.
SMILES,A549 tox-1,Nrf2 inh,PI4K2A block,KB-V1 cytotox,KB-3-1 tox,Giardia kill,FLuc enzyme inh,A549 tox-2,ARE-Fluc inh
COc1ccc(CNC(=O)Cc2nn(C)c(=O)c3ccccc23)cc1,-,5.8µM,-,-,?,-,-,-,4.6µM
Cc1ccccc1N(C)C(=O)c1noc2c1COc1ccccc1-2,-,?,-,.,.,.,.,.,.
Cc1cc(C(=O)COC(=O)c2ccc(O)cc2)c(C)n1CC1CCCO1 (centres undefined),-,?,-,?,-,-,.,.,.
Cc1ccc(-c2nc3c4ccccc4n(CC(=O)N4CCN(c5ccccc5F)CC4)c(=O)n3n2)cc1,-,.,-,-,-,.,.,.,.
Cc1oc(-c2ccc(C(=O)Nc3cccc(C(F)(F)F)c3)cc2)nc1CSc1ccccc1,?,5.8µM,-,.,.,.,-,-,1.8µM
COc1ccc(-c2nc(CSCC(=O)N3CCN(c4ccc(OC)cc4)CC3)c(C)o2)cc1,-,4.6µM,-,.,.,.,-,-,9.2µM
CC(C)c1ccc(-c2nnn(CCC(=O)O)n2)cc1,-,0.33µM,-,-,-,-,11µM,-,0.82µM
O=C(O)CSC1=NS(=O)(=O)c2ccccc21,-,-,.,-,-,-,.,.,.
Cc1cc(N(C)C)cc(C)c1/C=C/c1ccnc2ccccc12,.,.,.,?,?,.,?,?,9.2µM
Cc1cc(C)nc(Nc2n[nH]c(C)n2)n1,-,5.8µM,-,-,-,-,-,-,-
COc1ccccc1-n1cnnc1SCc1csc(-c2ccccc2)n1,-,-,-,-,-,-,.,.,.
Cc1ccc(S(=O)(=O)N2CCC(C(=O)Nc3ccc(C)c(Cl)c3)CC2)cc1,-,?,-,.,.,.,-,-,7.3µM
CCCCCCCCN1CN2Cc3ccc(C)cc3C2CS1(=O)=O (centres undefined),.,.,-,.,.,.,.,.,.
CCCC(=O)Nc1nc(C)c(-c2csc(Nc3ccc(Cl)cc3)n2)s1,?,7.3µM,-,-,?,-,17µM,-,?
CC/C(=N/NC(=O)c1ccc2c(c1)OCO2)c1ccccc1O,-,5.2µM,-,?,?,-,11µM,-,-
COc1ccc(NC(=O)N(CCc2c(C)[nH]c3ccccc23)Cc2cccs2)cc1OC,.,.,-,.,.,.,.,.,.
Cc1nn(Cc2ccccc2)c(C)c1NC(=O)c1noc2c1CCc1ccccc1-2,-,?,-,-,?,-,.,.,.
CCN(CC)C(=O)c1ccc2nc3ccccc3nc2c1,?,1.5µM,-,16µM,5.8µM,-,?,?,.
O=C(CCCN1C(=O)/C(=C/c2ccccc2Cl)SC1=S)NNC(=O)c1ccc(Cl)cc1,-,8.2µM,-,-,-,-,-,-,7.3µM
COc1ccc(-c2nc(CSCC(=O)N3CCN(c4cc(Cl)ccc4C)CC3)c(C)o2)cc1,-,7.3µM,-,.,.,.,?,?,12µM
O=C1c2ccccc2-n2c1nc1ccccc1c2=O,-,5.2µM,-,?,?,-,-,16µM,6.5µM
COc1ccc(-c2cc(C(=O)Nc3c(C)nn(Cc4ccccc4Cl)c3C)no2)cc1OC,-,.,-,?,?,-,.,.,.
C=CCn1c(COc2ccc(C)cc2)nnc1SCC(=O)Nc1ccc(Oc2ccccc2)cc1,.,.,-,.,.,.,.,.,.
CCCOC(c1ccccc1)(c1ccc(C(F)(F)F)cc1)C(Oc1nc(C)cc(C)n1)C(=O)O (centres undefined),-,3.3µM,-,-,?,-,-,-,1.8µM
COc1ccc(CSc2nc3ccncc3n2Cc2nc(-c3ccc(OC)c(OC)c3)oc2C)cc1,?,-,-,-,-,.,.,.,.
Cc1nc(-c2ccc([S+](=O)([O-])N3CCN([S+](=O)([O-])c4c(F)cccc4F)CC3)s2)cs1,-,-,.,.,.,.,.,.,.
Nc1c(C(=O)Nc2ccccc2Br)sc2nc(-c3cccs3)ccc12,-,-,-,-,-,.,.,.,.
